This passage reports outcome and AC50 results from PubChem BioAssay (EPA / NIEHS).

The source made the active and inactive calls. Rule for the calls: active = hit-call score of the fitted dose curve at least 0.9, where 1 is the maximum; inactive = score below 0.9.

One may read the AC50 as the concentration at which the activity in the assay is half-maximal.

Chain of Hypoxia-inducible factor 1-alpha (Homo sapiens) (Q16665 whole entry, looked up): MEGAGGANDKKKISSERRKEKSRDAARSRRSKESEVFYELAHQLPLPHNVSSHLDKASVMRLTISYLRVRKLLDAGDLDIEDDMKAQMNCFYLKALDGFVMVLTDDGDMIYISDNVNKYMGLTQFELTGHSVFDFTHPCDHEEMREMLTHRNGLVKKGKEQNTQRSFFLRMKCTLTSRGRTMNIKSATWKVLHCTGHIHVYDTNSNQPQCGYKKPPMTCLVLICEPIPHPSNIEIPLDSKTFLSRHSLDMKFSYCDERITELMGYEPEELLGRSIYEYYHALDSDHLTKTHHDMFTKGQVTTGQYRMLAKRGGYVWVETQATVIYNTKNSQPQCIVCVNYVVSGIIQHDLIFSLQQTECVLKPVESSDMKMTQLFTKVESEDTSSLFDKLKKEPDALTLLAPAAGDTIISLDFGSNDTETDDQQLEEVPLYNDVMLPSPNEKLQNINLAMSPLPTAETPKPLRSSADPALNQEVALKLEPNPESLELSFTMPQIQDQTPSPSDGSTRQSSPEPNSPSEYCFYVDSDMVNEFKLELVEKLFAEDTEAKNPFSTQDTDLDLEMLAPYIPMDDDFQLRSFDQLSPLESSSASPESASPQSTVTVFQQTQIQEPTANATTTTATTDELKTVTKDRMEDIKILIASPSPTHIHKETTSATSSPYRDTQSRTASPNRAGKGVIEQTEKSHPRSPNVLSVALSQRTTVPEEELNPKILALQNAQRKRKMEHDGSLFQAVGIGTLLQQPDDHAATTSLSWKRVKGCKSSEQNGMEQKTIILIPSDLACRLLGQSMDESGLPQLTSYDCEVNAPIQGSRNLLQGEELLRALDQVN

Read-out in this assay: Hypoxia-inducible factor 1-alpha (Homo sapiens) (UniProt Q16665)
The assay is described as follows: LTEA_HepaRG_HIF1A: Life Technologies and Expression Analysis (LTEA) Assay for Hypoxia-inducible factor 1 (HIF1A) Trancription factor using HepaRG (AID 2283503).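 Note: HIF1A transcript by TaqMan qRT-PCR normalized to ACTB GAPDH and POLR2A.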 As to conditions: mRNA level, 48 h; actives raise or lower the signal. In a few lines:
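HepaRG, 48 h exposure, 8-pt half-log series from 100 uM, 0.5% DMSO vehicle, duplicates. Readout: HIF1A transcript by qRT-PCR (Fluidigm array), housekeeping-normalised. Bidirectional curve fit vs DMSO baseline.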
In the case of `CC(C)(C)c1cc(C(C)(C)C)c(O)c(C(C)(C)C)c1`, the call was inactive.

`Cc1cc(C)c(O)c(C)c1`: the molecule was classed as inactive.

Regarding `CCCCC(CC)COC(=O)CCCCC(=O)OCc1ccccc1` (stereo not drawn), the outcome was inactive.

Consider `c1ccc2c(c1)ccc1ccccc12`, for which the outcome was inactive.

For the molecule `CCCCCCCCOC(=O)CCCCCCCCC(=O)OCCCCCCCC`, the outcome was inactive.

With `CC(C)(C)c1ccc(O)c(C(C)(C)C)c1`, the outcome was inactive.

Regarding `O=C(OCCOCCOC(=O)c1ccccc1)c1ccccc1`, the molecule was classed as inactive.

On to `CCCOc1sc(C(=O)N2CCC(c3cc(CN)ccc3F)CC2)c(C)c1Br`, for which the molecule was classed as inactive.

As to `CCc1nn(C2CCCCC2)c2cc(C3(C#N)CCC(C(=O)O)CC3)ccc12` (stereo not drawn), the call was inactive.

In the case of `COCC(C)OCC(C)O` (stereo not drawn), the molecule was classed as inactive.

Consider `CC(C)(C)CC(C)(C)c1ccc(O)c(-n2nc3ccccc3n2)c1`, for which the outcome was inactive.

For the molecule `CC(O)CO` (stereo not drawn), the result was inactive.

For `COc1ccc([N+](=O)[O-])cc1N`, the call was inactive.

Take `CCCCCCCCCCCCN1CCCC1=O`: the outcome was inactive.

Turning to `OCCC(F)(F)C(F)(F)C(F)(F)C(F)(F)C(F)(F)C(F)(F)F`, the call was inactive.

On to `CCCCCCCCCCCCc1ccccc1S(=O)(=O)O`, for which the AC50 was 14.4 µM (active).

Consider `OCCC(F)(F)C(F)(F)C(F)(F)C(F)(F)C(F)(F)C(F)(F)C(F)(F)C(F)(F)F`, for which the molecule was classed as inactive.

Turning to `CCCCOCCO`, the molecule was classed as inactive.

For `CCCCCCCCCCCCCCCS(=O)(=O)Oc1ccccc1`, the call was inactive.

Take `CC(C)(C)c1cccc(C(C)(C)C)c1O`: the outcome was inactive.

In the case of `CCC(=C(c1ccc(O)cc1)c1ccc(OCCN(C)C)cc1)c1ccccc1`, the AC50 was 83.8 µM (active).

Consider `CC(C)CCCCCCOC(=O)CCCCC(=O)OCCCCCCC(C)C`, for which the molecule was called inactive.

On to `CN1CCN(c2ccccc2/C=C2\SCCN(c3ccc(Cl)c(Cl)c3)C2=O)CC1`, for which the call was inactive.
